Data on 39 compounds can be found in PubChem BioAssay AID489008 (National Center for Advancing Translational Sciences (NCATS), 2010).

Records with an inconclusive call do not appear. The source made the active and inactive calls. Calls follow the shape of the dose curve; as a rule, active = well fitted inhibition curve with a large enough effect; inconclusive = small, poorly fitted or top-dose-only effect; inactive = flat fitted curve, though single readings scatter.
Potency is read from the fitted curve at half-maximal effect.

The target in this experiment is Ferritin light chain (Equus caballus) (UniProt P02791). In words: Confirmation Assay for Identification of Novel General Anesthetics. Also: nearly all actives have a fitted effect of over 40% in size. Particulars: apoferritin 1-aminoanthracene fluorescence displacement. The method, boiled down: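 Horse apoferritin (10 uM) pre-loaded with 1-AMA (50% saturated, PBS) exposed to compounds 10 min at room temperature; loss of 1-AMA fluorescence (380/535 nm) scaled between free and bound ligand, curves fitted with Hill equation.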
Sequence of Ferritin light chain (Equus caballus) (P02791 2-175 limits assumed): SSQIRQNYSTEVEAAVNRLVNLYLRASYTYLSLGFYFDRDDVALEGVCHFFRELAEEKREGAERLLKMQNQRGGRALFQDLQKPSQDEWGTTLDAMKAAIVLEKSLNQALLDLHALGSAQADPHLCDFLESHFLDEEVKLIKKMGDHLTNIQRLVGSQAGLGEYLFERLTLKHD
Take `Nc1nc(SCc2ccc(Cl)cc2)ns1`: the Potency is 12.6 µM (active).
Next, `O=C(Nc1cccc(Cl)c1)C1COc2ccccc2O1` (centres undefined): 14.1 µM (active); `CCN(CC)CC(=O)Nc1c(C)cc(C(C)(C)C)cc1C`: 12.6 µM (active).
`O=C(CCN1CCN(CCO)CC1)Nc1ccc(C2CCCC2)cc1`: the Potency was 31.6 µM (active).
For the compound `Cc1cccc(C(=O)N2CCCCCC2)c1`, the Potency was 22.4 µM (active).
Next, `O=C(CN1N=C(c2ccccc2)CCC1=O)NCc1cccs1`: 17.8 µM (active); `O=C(CC1SCCNC1=O)Nc1ccc(Cl)c(Cl)c1` (centres undefined): 20 µM (active).
The same measure for `CC(=O)Nc1ccc(C(=O)OCC(=O)NC2CCCCCCC2)cc1`: 15.8 µM (active); for `N/C(=N\OC(=O)Cc1ccc(-c2ccccc2)cc1)c1ccncc1`: 31.6 µM (active); for `Fc1ccccc1CSc1nc2ccccc2[nH]1`: 15.8 µM (active).
The same measure for `O=C1c2ccsc2SCCN1Cc1cccc(Cl)c1`: 15.8 µM (active); for `Cc1csc(Nc2ccccc2)n1`: 35.5 µM (active); for `c1cnc(NC2CCCCCC2)nc1`: 15.8 µM (active).
For `O=C(COC(=O)c1ccccn1)NC12CC3CC(CC(C3)C1)C2`, the Potency was 7.94 µM (active).
The same measure for `Cn1cc([N+](=O)[O-])c(C(=O)Nc2ccc(C3CCCCC3)cc2)n1`: 14.1 µM (active); for `CCOC(=O)c1c(C(C)(C)C)oc2ccc(O)cc12`: 39.8 µM (active); for `Nc1nc(-c2cc(Cl)cc(Cl)c2OC(F)F)cs1`: 8.91 µM (active).
Next, `Fc1cnc(Cl)nc1NC1CCCCC1`: 12.6 µM (active).
Next, `Cc1ccc(NS(=O)(=O)N2CCOCC2)cc1Cl`: 12.6 µM (active).
Take `N#Cc1ccc(NC(=O)COC(=O)CNC(=O)C2CCCCC2)cc1`: the Potency was 15.8 µM (active).
Next, `O=C(CSc1ccccc1)N1CCc2ccccc21`: 20 µM (active); `COc1ccc(CNC(=O)COC(=O)CCC2CCCCC2)cc1`: 15.8 µM (active); `O=C(NC1C2CC3CC(C2)CC1C3)c1ccc(Br)o1` (centres undefined): 11.2 µM (active).
Next, `Cc1ccc(Cn2cccc(NC(=O)NCc3ccccc3)c2=O)cc1`: 7.08 µM (active); `Fc1ccccc1SCc1nnc(-c2ccccc2Br)o1`: 15.8 µM (active).
Next, `O=c1[nH]cnc2sc3c(c12)CCCCC3`: 15.8 µM (active); `Cc1cc(C(F)(F)F)n(-c2ccc(N)cc2)n1`: 17.8 µM (active).
`O=C(CSCCO)Nc1ccc(C2CCCCC2)cc1`: the Potency is 20 µM (active).
`O=C(CC12CC3CC(CC(C3)C1)C2)Nc1nncs1`: the Potency is 10 µM (active).
Next, `Cc1ccc(-c2ccc(=O)n(CC(=O)NC(C)c3ccccc3)n2)cc1` (centres undefined): 20 µM (active); `NC(=O)COC(=O)CC12CC3CC(CC(Br)(C3)C1)C2`: 17.8 µM (active).
The same measure for `Cn1cc(Br)c(C(=O)NC2C3CC4CC(C3)CC2C4)n1` (centres undefined): 10 µM (active); for `c1cc2c(cc1NC1CCCCCC1)OCO2`: 8.91 µM (active).
Take `O=C(NC1=NCCS1)C12CC3CC(CC(C3)C1)C2`: the Potency is 15.8 µM (active).
Next, `CCN1C(=O)N(c2ccc(Cl)cc2)C(C)=CC1(C)C`: 35.5 µM (active).
With `CCC(CC)C(=O)Nc1ccc(Cl)c(Cl)c1`, the Potency is 14.1 µM (active).
With `O=C(Nc1cccc(Cl)c1)OCc1cncs1`, the Potency was 15.8 µM (active).
Regarding `Nc1nnc(SCC(=O)NC23CC4CC(CC(C4)C2)C3)s1`, the Potency was 7.94 µM (active).
As to `CCCNC(=O)OCCC12CC3CC(CC(C3)C1)C2`, the Potency was 7.08 µM (active).
